TRPM1 prom inh – reduces MITF-dependent TRPM1 promoter luciferase signal; SK-MEL-5 TRPM1 promoter luciferase, 24 h; inhibition, % at 12.5 µM; 330,000 tested, 0.83% active;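 active = mean inhibition across replicates of 60% or more, whatever share of single replicates reaches that level; inconclusive = some that reach 60%, reason not given; inactive = mean inhibition across replicates below 60%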
CF NFkB block – cystic fibrosis NF-kB activation inhibition; KKLEB NF-kB-GFP reporter, PAF-induced, GFP fluorescence overnight; inhibition, % at 5 µM; 360,000 tested, 0.86% active;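 active = at least 50% inhibition at 5 µM, scaled per plate between neutral and stimulator controls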;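 note: PAF is a Pseudomonas aeruginosa culture filtrate used as stimulus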
Shn3 inh set2 – inhibitors of Schnurri-3 3'UTR reporter in osteoblasts; Clone20 osteoblast Shn3 3'UTR firefly luciferase, 24 h; inhibition, % at 12.5 µM; 360,000 tested, 0.52% active; AID 588674;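 active = mean inhibition of at least 75% with every replicate also reaching 75%; inconclusive = mean inhibition at least 75% but some replicate below; inactive = mean inhibition below 75%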
Peg3 prom inh-1 – inhibitors of Peg3 promoter; 360,000 tested, 1.7% active; inhibition, % at 20 µM; HeLa PEG-Prom luciferase reporter, luminescence, overnight;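 active = inhibition of at least 50% at 20 µM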
KKLEB cytotox – reduces viability of KKLEB cystic fibrosis airway cells; KKLEB CF airway cells viability, ATPlite luminescence, overnight; active compounds read low; cells stimulated with P. aeruginosa culture filtrate; activity change (cytotoxicity), % at 5 µM; 360,000 tested, 0.36% active; AID 602141;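 active = corrected activity change at or below -50% at 5 µM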
HIF-2a block – blocks HIF-2a reporter activity; inhibition, % at 18.8 µM; AID 624352; 360,000 tested, 0.72% active; 786-0 RCC cells HIF-2a reporter, luciferase luminescence, overnight;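 active = inhibition of the luminescence signal of 40% or more relative to plate controls, in a single-dose primary screen at 18.75 µM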
Peg3 prom inh-2 – confirmation of Peg3 promoter inhibitors. shares compounds with Peg3 prom inh-1. HeLa PEG-Prom luciferase reporter, luminescence, overnight. inhibition, % at 20 µM. 1,300 tested, 84% active;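 active = at 20 µM dose, 40% or more inhibition averaged across four replicates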
Of the large screens only hits and unclear results are named; the others gave an inactive call (follow-up assays come after a bar, where shown). The list is not random: actives were taken first. Their share in the collection is about 2.8%.

CC1=NOC(=O)/C1=C\c1ccc(-c2ccc(Br)cc2C(=O)O)o1	none
CC(C)Cn1c([N+](=O)[O-])nc2c1c(=O)[nH]c(=O)n2C	none (no result: Shn3 inh set2)
CC(N)c1csc(Nc2nncc3ccccc23)n1 (stereo not given)	none (no result: TRPM1 prom inh)
COc1ccccc1C(CC(=O)O)NS(=O)(=O)c1ccc2c(c1)N(C(C)=O)CC(C)O2 (stereo not given)	none
O=c1[nH]c(CN2CCN(S(=O)(=O)/C=C/c3ccccc3)CC2)nc2ccccc12	none
Clc1ccc(-c2cccc3nccn23)c(Cl)c1	none (no result: TRPM1 prom inh)
Oc1c(Br)cc(Br)c2cccnc12	Peg3 prom inh-1 50 | Peg3 prom inh-2 59
Oc1c(I)cc(Cl)c2cccnc12	Peg3 prom inh-1 55 | Peg3 prom inh-2 68
Cc1ccc(C2=NC(=O)/C(=C/c3cc(O)c(O)c(Br)c3)S2)cc1	Peg3 prom inh-1 67.4 | Peg3 prom inh-2 67.0
Nc1nc(-c2ccc(F)cc2)cc(C(F)(F)F)n1	none
CCc1nc2ccc(C(=O)Nc3cccc(OCC(=O)N(C)C)c3)cn2c1N(C)Cc1ccc(OC)cc1	Peg3 prom inh-1 72 (no result: TRPM1 prom inh) | Peg3 prom inh-2 42
CN(C)CCCN(C(=O)c1ccc(S(=O)(=O)N(C)Cc2ccccc2)cc1)c1nc2cc3c(cc2s1)OCO3	TRPM1 prom inh 85.1, Peg3 prom inh-1 67.9 | Peg3 prom inh-2 89.2
Cn1nc(C(C)(C)C)cc1NC(=O)C1(C)CCN1C(=O)CC(c1ccccc1)c1ccccc1 (stereo not given)	none (no result: TRPM1 prom inh)
COc1ccc(/C(C)=N/NC(=O)CNC(=O)/C=C\c2ccco2)cc1	none
O=C1C(c2ccnc3ccccc23)=C(O)c2ccccc21	Peg3 prom inh-1 87.8 | Peg3 prom inh-2 inactive
COc1ccc(OCCNC2CCCC2)cc1	none
OCCNc1c2ccccc2nc2ccccc12	TRPM1 prom inh 88, Peg3 prom inh-1 98 | Peg3 prom inh-2 95
COC(=O)C(C(=O)OC)C(CC(=O)c1ccc(C)cc1)c1cc(OC)c(OC)c(OC)c1 (stereo not given)	none
CC12CCC(=O)C=C1CCC1C2CCC2(C)C(C(=O)CO)CC(O)C12 (stereo not given)	none
CCCCCCCCOC(=O)c1cc([N+](=O)[O-])c(Sc2ncnc3nc[nH]c23)c([N+](=O)[O-])c1	Shn3 inh set2 98.7, Peg3 prom inh-1 82.7 | Peg3 prom inh-2 72.7
Cc1cc(C)nc(SCc2ccc(C(=O)N/N=C/c3ccncc3)cc2)n1	none
COCCCn1[nH]c2c3c(ccc2c1=O)C(=O)c1ccccc1C3=O	TRPM1 prom inh 61
CN(CCOc1ccc(Cl)cc1)C(=O)c1cc(-c2ccco2)nc2ccccc12	Peg3 prom inh-1 64 | Peg3 prom inh-2 79
Cc1c(C(=O)O)sc(S(=O)(=O)N2CCN(C(=O)CCc3ccccc3)CC2)c1C(=O)O	none
COc1ccc(-c2cc(C(=O)N3CCN(c4ccccc4F)CC3)c3ccccc3n2)c(OC)c1	Peg3 prom inh-1 50.9 | Peg3 prom inh-2 51.7
CCC(=O)OCC(=O)[C@@]1(OC(=O)CC)[C@@H](C)C[C@H]2[C@@H]3CCC4=CC(=O)C=C[C@]4(C)[C@@]3(Cl)[C@@H](O)C[C@@]21C	CF NFkB block 67
Cc1nc2cc(N3CCCCC3)c(NC(=O)c3ccncc3)cc2c(=O)n1Cc1ccccc1	Peg3 prom inh-1 86
CN(C)c1ccc(N=Nc2ccc(C(=O)O)cc2)cc1	TRPM1 prom inh 66, Peg3 prom inh-1 65, HIF-2a block 54 | Peg3 prom inh-2 inactive
Cc1ccc2c(c1)COc1c3ccc(C(=O)O)cc3nn1-2	TRPM1 prom inh 70, Peg3 prom inh-1 89, HIF-2a block 83 | Peg3 prom inh-2 inactive
COCCn1c(N)c(N(Cc2ccccc2)C(=O)c2ccc(N3CCCC3=O)cc2)c(=O)[nH]c1=O	none
NS(=O)(=O)c1ccc(CNC(=O)/C=C/c2cccc(Cl)c2)cc1	none
CC(C)C(=O)NC(=S)Nc1ccccc1N1CCN(C(=O)c2ccccc2)CC1	Peg3 prom inh-1 58 | Peg3 prom inh-2 40
Cc1cc(C(=O)CN2C(=O)c3ccccc3S2(=O)=O)c(C)n1-c1ccccc1	TRPM1 prom inh 81, Peg3 prom inh-1 93, HIF-2a block 86 | Peg3 prom inh-2 93
CCn1c(/C=C2\C(=O)Nc3ccccc32)nc2ccccc2c1=O	Peg3 prom inh-1 51.8 | Peg3 prom inh-2 inactive
c1ccc(C2CC(c3ccccc3)n3c(nc4ccccc43)N2)cc1 (stereo not given)	Peg3 prom inh-1 75.8 | Peg3 prom inh-2 inactive
O=c1c2cccc3c2c(nn1CN1CCOCC1)-c1ccccc1-3	none
Oc1c(C(Nc2cccc(C(F)(F)F)c2)c2cccnc2)ccc2cccnc12 (stereo not given)	none
CCOc1ccc(Nc2nc(N)c3ccccc3n2)cc1	Peg3 prom inh-1 58, KKLEB cytotox -56, HIF-2a block 47
CCOC(=O)C1CCN(c2cc3c(cc2NC(=O)c2ccccc2OCC)n(C)c(=O)n3C)CC1	Peg3 prom inh-1 51.4 | Peg3 prom inh-2 45.4
Cc1cc(C)c2nc(N(CCCN(C)C)C(=O)c3ccc(S(=O)(=O)N4CCCCCC4)cc3)sc2c1	Peg3 prom inh-1 80 | Peg3 prom inh-2 99
S=C(NCc1ccncc1)Nc1ccc(Cl)c(Cl)c1	none
COc1ccccc1CCNC(=O)c1ccc(Br)s1	none
COc1ccccc1/C=C/C(=O)c1ccccc1	none
O=C(CCNC(=O)c1ccc(Br)cc1)NNC(=O)C1COc2ccccc2O1 (stereo not given)	none
CC(=O)NC(c1cccc([N+](=O)[O-])c1)c1ccc2cccnc2c1O (stereo not given)	Shn3 inh set2 91.4
CCOc1ccc2nc(SCC(=O)c3ccc(C)s3)sc2c1	none
O=C(C[C@H]1C[C@H](C(=O)N2CCOCC2)[C@@]2(CCC3CCCC3)c3[nH]c4ccc(Cl)cc4c3CCN2C1=O)NCCN1CCOCC1	Peg3 prom inh-1 50 | Peg3 prom inh-2 inactive
CC(=O)NC(c1cc(F)c2cccnc2c1O)C1CC1 (stereo not given)	none
CC1CCC(NC(=O)CC(NC(N)=O)c2ccccc2Cl)CC1 (stereo not given)	none
COc1ccc(C23CC4CC(CC(C4)C2)C3)cc1C(=O)NCCN(C)C	Peg3 prom inh-1 51 | Peg3 prom inh-2 75
Cc1sc2ncnc(N3CCC(C(=O)N(C)CC(=O)Nc4ccc(Cl)c(C(F)(F)F)c4)CC3)c2c1C	Peg3 prom inh-1 64
